Test results from PubChem BioAssay (NCATS).
Values joined by “and” are separate entries in the source; they are usually repeats but may differ in a detail not shown here. Equal values may be shown once. Results filed as inconclusive are left out. A structure can be active in one record and inactive in another. Active and inactive are the calls of the source. Calls come from the whole dose curve.

molecular target: Cytochrome P450 1A2 (Homo sapiens) (UniProt P05177); assay: p450-cyp1a2 (AID 410); conditions: recombinant CYP1A2, luciferin-ME demethylation, luminescence; series mostly up to 25.6 µM
Sequence (P05177 whole entry, looked up): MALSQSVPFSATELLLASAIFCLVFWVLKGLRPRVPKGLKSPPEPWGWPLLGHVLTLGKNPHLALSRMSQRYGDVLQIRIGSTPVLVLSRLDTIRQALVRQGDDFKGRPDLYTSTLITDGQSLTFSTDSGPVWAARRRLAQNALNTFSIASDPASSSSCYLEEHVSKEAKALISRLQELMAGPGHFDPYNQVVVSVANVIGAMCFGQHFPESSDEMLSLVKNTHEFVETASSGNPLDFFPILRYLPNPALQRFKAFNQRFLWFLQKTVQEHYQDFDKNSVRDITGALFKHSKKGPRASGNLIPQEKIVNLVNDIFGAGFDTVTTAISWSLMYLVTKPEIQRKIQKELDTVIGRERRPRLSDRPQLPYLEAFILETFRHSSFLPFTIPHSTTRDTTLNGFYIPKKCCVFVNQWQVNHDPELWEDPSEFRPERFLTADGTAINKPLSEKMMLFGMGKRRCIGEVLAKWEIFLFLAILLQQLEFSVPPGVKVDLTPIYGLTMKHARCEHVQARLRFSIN
Procedure: The P450 gene superfamily is involved in metabolism and the clearance of xenobiotics. This assay used human CYP1A2 to measure the demethylation of luciferin 6' methyl ether (Luciferin-ME; Promega-Glo) to luciferin. The luciferin is then measured by luminescence after the addition of a luciferase detection regeant. Luciferin-ME concentration in the assay was equal to its Km for CYP1A2.
NCGC Assay Protocol Summary:
Two uL of enzyme and substrate mix (final concentrations: 20nM CYP1A2, 100uM Luciferin-ME, 100mM KPO4) were dispensed into a white, solid bottom 1536-well microtiter plate. 23nL of compound was transferred by a pin tool. The plate was incubated at room temperature for 10 min. Two uL of an NADPH regeneration solution (Promega supplied reagent) was dispensed and the reaction was allowed to continue for 60 min at room temperature. Then the reaction was stopped by reconstituted detection reagent. After another 20 min of incubation the plate was read on the ViewLux (Perkin Elmer) at 60 sec exposure and 2x2 binning. This protocol was carried out with Promega-Glo reagents and further information can be found at http://www.promega.com/tbs/tb325/tb325.pdf. Data were normalized to the to AC100 inhibition (57 uM furafylline).
Potency is the fitted concentration of half-maximal effect.

Row | Structure (SMILES) | Potency
1 | CCN(CC)CCOc1ccc(/C(=C(\Cl)c2ccccc2)c2ccccc2)cc1 | 12.6 µM (active)
2 | CCOC(=O)NNc1nncc2ccccc12 | 5.01 µM (active)
3 | O=C(CCCCC(=O)Nc1c(I)cc(I)c(C(=O)O)c1I)Nc1c(I)cc(I)c(C(=O)O)c1I | inactive
4 | COc1ccccc1N1CCN(CCN2C(=O)CC3(CCCC3)CC2=O)CC1 | 31.6 µM (active) and inactive
5 | Cn1cnc2c(NCc3ccccc3)nc(NCCO)nc21 | 7.94 µM (active) and 5.01 µM (active)
6 | CN(C)c1cc2c(Nc3ccc4c(cnn4Cc4ccccc4)c3)ncnc2cn1 | 7.94 µM (active)
7 | CC(C)N(CCC(=O)c1ccc2ccccc2c1)Cc1ccccc1 | 3.98 µM (active) and 2.51 µM (active)
8 | Brc1ccc([C@H]2CN3CCSC3=N2)cc1 | 15.8 µM (active)
9 | O=C(O)/C=C(\CC(=O)O)C(=O)O | inactive
10 | OC(CCCN1CCCCC1)(c1ccccc1)c1ccccc1 | inactive
11 | C[N+](C)(C)CCO | inactive
12 | Cc1ncc(CO)c(CO)c1O | inactive
13 | C[C@@H](C1=C(CCN(C)C)Cc2ccccc21)c1ccccn1 | 20 µM (active)
14 | CN(C(=O)C(Cl)Cl)c1ccc(OC(=O)c2ccco2)cc1 | inactive
